Results reported in PubChem BioAssay (Tox21).
Records with an inconclusive call do not appear. Active and inactive are the calls of the source. Calls come from the whole dose curve; as a rule, active = well fitted inhibition curve with a large enough effect in the signal ratio in the repeat runs (not every such curve was filed as active); inconclusive = weak or mixed curves, or effect the other way; inactive = no such curve, though single readings can be large or run the other way; the % refers to the signal ratio.

biological target: Peroxisome proliferator-activated receptor delta (Homo sapiens) (UniProt Q03181); assay: qHTS assay to identify small molecule antagonists of the peroxisome proliferator-activated receptor delta (PPARd) signaling pathway (AID 743215); details: HEK293H PPARd-UAS-bla, beta-lactamase FRET ratio, antagonist, 17 h; series mostly up to 62 µM; ratio activity, negative = inhibition: at the top concentration;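 note: cells stimulated with agonist L165041 at 300 nM final during compound exposure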
How it was run: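 Read-out is beta-lactamase FRET fluorescence, measured 2 h after substrate addition at room temperature. Beforehand, UAS-bla HEK293H cells carrying the PPARd reporter were exposed to compounds with L165041 at 300 nM final for 17 h at 37 C.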
% is set by controls: 0 for no effect and ±100 for the full control effect.

Peroxisome proliferator-activated receptor delta (Homo sapiens), sequence (Q03181 whole entry, looked up): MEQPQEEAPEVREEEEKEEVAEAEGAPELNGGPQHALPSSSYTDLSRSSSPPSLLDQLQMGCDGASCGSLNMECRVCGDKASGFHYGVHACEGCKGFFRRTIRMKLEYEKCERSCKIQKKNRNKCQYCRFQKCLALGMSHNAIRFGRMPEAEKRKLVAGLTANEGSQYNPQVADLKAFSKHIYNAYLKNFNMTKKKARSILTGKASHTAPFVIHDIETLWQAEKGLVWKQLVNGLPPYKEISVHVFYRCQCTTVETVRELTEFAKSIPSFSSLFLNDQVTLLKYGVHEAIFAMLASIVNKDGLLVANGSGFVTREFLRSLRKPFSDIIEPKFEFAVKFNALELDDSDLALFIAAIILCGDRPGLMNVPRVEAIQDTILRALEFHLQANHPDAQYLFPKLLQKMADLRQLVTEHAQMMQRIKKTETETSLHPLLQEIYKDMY

Row | Structure (SMILES) | ratio activity, negative = inhibition
1 | O=C(/C=C/c1ccc(O)c(O)c1)O[C@@H]1C[C@](O)(C(=O)O)C[C@@H](O)[C@H]1O | 7.14% [at 80.4 µM] (inactive)
2 | CC(=O)c1c(C)c([N+](=O)[O-])c(C(C)(C)C)c([N+](=O)[O-])c1C | -18.9% (inactive)
3 | Cc1ncsc1CCO | 0.623% (inactive)
4 | O=C(O)c1cccc(N(Cc2cccnc2)c2ccc(OC(F)F)c(OC(F)F)c2)c1 | -18.5% (inactive)
5 | O=C(Cl)c1ccc([N+](=O)[O-])cc1 | 4.67% (inactive)
6 | CCCCCCc1ccc(N)cc1 | 1.09% (inactive)
7 | CC(C)(C)c1ccc(S)cc1 | 1.51% (inactive)
8 | COc1ccc([C@@H]2Sc3ccccc3N(CCN(C)C)C(=O)[C@@H]2OC(C)=O)cc1 | -1.99% (inactive)
9 | N=C(N=C(N)N)N1CCOCC1 | 0.986% (inactive)
10 | CCOc1cc(OCC)c(C(=O)CCC(=O)O)cc1OCC | 2.02% (inactive)
11 | Oc1ccc(O)c2c(O)cccc12 | -0.159% (inactive)
12 | CCOC(=S)SSC(=S)OCC | -10.4% (inactive)
13 | CCOc1nc2cccc(C(=O)O)c2n1Cc1ccc(-c2ccccc2-c2nn[nH]n2)cc1 | -6.45% (inactive)
14 | C[C@@H](C1=C(CCN(C)C)Cc2ccccc21)c1ccccn1 | -4.96% (inactive)
15 | CCN(CC)CCOC(=O)C1(c2ccccc2)CCCC1 | 0.162% (inactive)
16 | CC(C(=O)O)c1ccc(-c2ccccc2)c(F)c1 (stereo not drawn) | -3.71% (inactive)
17 | CCCCCCCCCCCCCCCBr | 2.01% (inactive)
18 | C1=Cc2ccccc2C1 | -8.16% (inactive)
19 | CCN(CC)CCNC(C(=O)OCCC(C)C)c1ccccc1 (stereo not drawn) | -2.1% (inactive)
20 | CC(C)(C)C1CCCCC1O (stereo not drawn) | -8.06% (inactive)
21 | c1ccc(OCc2ccc(CCCN3CCOCC3)cc2)cc1 | 0.565% (inactive)
22 | O=C(C(=O)c1ccc(Br)cc1)c1ccc(Br)cc1 | -5.13% [at 28.9 µM] (inactive)
23 | OCC1CC2CC1C1CCC(CO)C21 (stereo not drawn) | -4.76% (inactive)
